A short description of the experiment: activators of LNCaP cell differentiation, retest, confirmation, side scatter shift, flow cytometry (AID 1069).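 Further: LNCaP human prostate cancer cells in low-serum medium with charcoal-stripped FBS; percent of cells with raised granularity gated so DMSO controls show 10%.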 Particulars: 4 d, stronger effect = higher value.

Activity calls are given as the source filed them.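 How the source made its calls: active means high combined rank on largest and smallest cell-count-weighted shift across three tests, rank score above 45, floors 50 and 25 (some results past the limit were not filed as active); inactive means the rest.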

For `Cc1ccc(Cn2c(C)c3cnn(CC(=O)N4CCC5(CC4)OCCO5)c(=O)c3c2C)cc1`, the side scatter shift by setting is: (at 100 µM) 9.1% (inactive); (side scatter shift, at 10 µM) 3.35%.
Taken in the same sequence, the figures for `CCn1c(=O)cc(OCC(=O)N2CCN(Cc3ccc4c(c3)OCO4)CC2)c2ccccc21` were 0% (inactive) and 3.6%.
Taken in the same sequence, the figures for `O=C(COc1ccc2ccccc2c1)N1CCN(C2CCN(Cc3ccccc3)CC2)CC1` were 54.3% (inactive) and 5.8%.
For `C[C@H]1CCC/C=C/C2C[C@H](O)CC2[C@H](O)/C=C/C(=O)O1` (stereo not given in full), the side scatter shift was 8.7% (inactive) (at 100 µM) and 9.7% (side scatter shift, at 10 µM).
As for `CCn1c(=O)cc(OCC(=O)N2CCC3(CC2)OCCO3)c2ccccc21`, the side scatter shift reads like this: (at 100 µM) 6.7% (inactive); (side scatter shift, at 10 µM) 1.7%.
In the case of `Cc1cc(OCC(=O)O)c2c3c(c(=O)oc2c1)CCCC3`, the side scatter shift by setting is: (at 100 µM) 5.1% (inactive); (side scatter shift, at 10 µM) 5.9%.
`Cc1nc2ccccc2c(=O)n1-c1ccc(F)cc1`: the side scatter shift was 8.9% (inactive) (at 100 µM) and 3.5% (side scatter shift, at 10 µM).
For the compound `CCOc1ccc(C2SCC(=O)Nc3c2c(=O)[nH]n3C2CCCCCC2)cc1` (stereo not given), the side scatter shift runs as follows: (at 100 µM) 22.2% (inactive); (side scatter shift, at 10 µM) 10.5%.
`Clc1ccc(COC(Cn2ccnc2)c2ccc(Cl)cc2Cl)cc1` (stereo not given): the side scatter shift (at 100 µM) was 18.2% (inactive) and the side scatter shift (side scatter shift, at 10 µM) amounted to 2.85%.
Consider `Cc1ccc2c(c1)[C@@H]1CN(C)CC[C@@H]1N2C(=O)Nc1cccc(C(F)(F)F)c1`, for which the side scatter shift is, setting by setting: (at 100 µM) 23.1% (inactive); (side scatter shift, at 10 µM) 10.6%.

Values taken from PubChem BioAssay AID1069 (NMMLSC, 2008).
